Compounds without any hit were thinned out: in the full panel of roughly 83,000, 20% have a hit.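 Cell lines were cultured in 96-well plates, exposed to a single compound concentration, and assessed for percent growth 48 hours later.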 A number with no mark means an inactive call. Calls of active or inactive are those of the source. Rule for the calls: active = growth percent below 10; inactive = the rest.

Growth data for seven compounds are collected here from PubChem BioAssay (NCI).

Among the test systems are HCT-15 colon; HT29 colon; SNB-75 CNS; SNB-19 CNS; U251 CNS; PC-3 prostate; SK-MEL-5 melanoma; UACC-62 melanoma; LOX IMVI melanoma; SK-MEL-28 melanoma; SK-MEL-2 melanoma; EKVX NSCLC; SN12C renal; UO-31 renal; TK-10 renal; ACHN renal; CAKI-1 renal; A498 renal; CCRF-CEM leukemia; MOLT-4 leukemia.
Test in all cases: NCI-60 one-dose screen, 48 h (100 = growth as untreated, 0 = no growth, -100 = all killed)
Settings in all cases: 10 µM unless noted

Consider `CN(C)S(=O)(=O)c1cccc(C(=O)Nc2nc(-c3ccc(F)c(F)c3)cs2)c1`, for which the growth was 61.3% in the experiment on HCT-15 colon; 74.3% in the experiment on HT29 colon; 75.5% in the experiment on SNB-75 CNS; 92% in the experiment on SNB-19 CNS; 55.1% with U251 CNS; 39.1% in the experiment on PC-3 prostate. For the same compound, the growth was 2.37% (active) with SK-MEL-5 melanoma; 45.9% with UACC-62 melanoma; 71.9% with LOX IMVI melanoma; 102% with SK-MEL-28 melanoma; 32.2% with SK-MEL-2 melanoma; 48.7% in the experiment with EKVX NSCLC. The growth was 62.9% with SN12C renal; 38.7% with UO-31 renal; 81.2% with TK-10 renal; 63.4% in the experiment with ACHN renal; 97.1% with CAKI-1 renal; 46.3% in the experiment on A498 renal. For the same compound, the growth is 39.6% with CCRF-CEM leukemia and 28.2% in the experiment on MOLT-4 leukemia.
On to `CCOC(=O)c1ccc2c(c1)nc(-c1ccccc1)n2C1CCCCC1`, for which the growth in the experiment on HCT-15 colon is 78.2%; in the experiment with HT29 colon, 67.4%; in the experiment on SNB-75 CNS it was 97%; with SNB-19 CNS it was 105%; with U251 CNS, 88.8%; with PC-3 prostate, 74.1%. For the same compound, the growth is 93.8% in the experiment with SK-MEL-5 melanoma; 88% with UACC-62 melanoma; 99.2% in the experiment with LOX IMVI melanoma; 107% in the experiment with SK-MEL-28 melanoma; 86.1% in the experiment with SK-MEL-2 melanoma; 83% in the experiment on EKVX NSCLC. Moreover, the growth with SN12C renal is 105%; in the experiment with UO-31 renal, 84%; in the experiment with TK-10 renal, 116%; in the experiment with ACHN renal, 112%; with CAKI-1 renal it was 101%; with A498 renal, 97.8%. Besides, the growth in the experiment with CCRF-CEM leukemia is 79.4%; in the experiment with MOLT-4 leukemia, 85.5%.
Consider `COc1ccc(OC)c(-c2nc(SCC(=O)c3ccc(C#N)cc3)[nH]c(=O)c2C#N)c1`, for which the growth with HCT-15 colon was 96.9%; with HT29 colon, 108%; in the experiment with SNB-75 CNS it was 93.7%; in the experiment with SNB-19 CNS it was 97.6%; in the experiment with U251 CNS, 103%; in the experiment on PC-3 prostate, 94.5%. Further, the growth with SK-MEL-5 melanoma was 106%; in the experiment on UACC-62 melanoma it was 94.7%; with LOX IMVI melanoma, 94.7%; in the experiment on SK-MEL-28 melanoma it was 102%; in the experiment on SK-MEL-2 melanoma it was 104%; with EKVX NSCLC, 105%. Also, the growth with SN12C renal is 107%; with UO-31 renal it was 76.9%; with TK-10 renal, 103%; in the experiment on ACHN renal, 97.7%; in the experiment with CAKI-1 renal, 96.8%; with A498 renal, 106%. The growth in the experiment with CCRF-CEM leukemia is 106%; in the experiment with MOLT-4 leukemia it was 103%.
With `COc1c(B(O)O)cccc1-c1nc2c(F)cc3[nH]ncc3c2c2c1CCCC2`, the growth is 0.465% (active) with HCT-15 colon; 6.27% (active) in the experiment on HT29 colon; -87.8% (active) in the experiment with SNB-75 CNS; 6.94% (active) in the experiment with SNB-19 CNS; 13.6% in the experiment on U251 CNS; 13.8% in the experiment with PC-3 prostate. For the same compound, the growth with SK-MEL-5 melanoma is -26.3% (active); with UACC-62 melanoma, 2.47% (active); in the experiment on LOX IMVI melanoma, -35.2% (active); in the experiment with SK-MEL-28 melanoma it was 2.91% (active); in the experiment on SK-MEL-2 melanoma, -6.26% (active); in the experiment with EKVX NSCLC, 7.37% (active). The growth was 15.8% in the experiment with SN12C renal; -1.82% (active) in the experiment with UO-31 renal; 16.2% in the experiment with TK-10 renal; 0.144% (active) in the experiment with ACHN renal; -28% (active) with CAKI-1 renal; -64.6% (active) with A498 renal. Moreover, the growth with CCRF-CEM leukemia was 13.9%; in the experiment with MOLT-4 leukemia, 7.73% (active).
Consider `CSc1nnc(-c2cc3c([nH]c4ccccc43)c(-c3cccc(O)c3)n2)n1-c1ccccc1`, for which the growth with HCT-15 colon was 26.7%; with HT29 colon it was 41.3%; with SNB-75 CNS it was 5.14% (active); with SNB-19 CNS it was 38.6%; in the experiment with U251 CNS it was 32.3%; in the experiment on PC-3 prostate, 29.9%. Moreover, the growth in the experiment with SK-MEL-5 melanoma is 19.9%; in the experiment with UACC-62 melanoma, 42.3%; in the experiment on LOX IMVI melanoma, 33.1%; with SK-MEL-28 melanoma, 36.2%; in the experiment on SK-MEL-2 melanoma, 12.9%; in the experiment on EKVX NSCLC it was 45.8%. For the same compound, the growth in the experiment on SN12C renal was 43.7%; in the experiment with UO-31 renal it was 39.7%; in the experiment with TK-10 renal, 62.2%; with ACHN renal, 36.3%; in the experiment on CAKI-1 renal it was 44.6%; in the experiment on A498 renal it was 25.5%. For the same compound, the growth with CCRF-CEM leukemia is 21.8%; in the experiment with MOLT-4 leukemia, 26.6%.
Consider `CC(=O)/C(=C\c1c(-c2ccccc2)[nH]c2ccccc12)S(C)(=O)=O`, for which the growth is 19.3% with HCT-15 colon; 4.54% (active) in the experiment with HT29 colon; -28.8% (active) with SNB-75 CNS; 23.2% with SNB-19 CNS; 15.3% in the experiment with U251 CNS; 21.6% with PC-3 prostate. The growth was -6.28% (active) with SK-MEL-5 melanoma; 17.5% in the experiment with UACC-62 melanoma; 33.1% with LOX IMVI melanoma; 34.4% with SK-MEL-28 melanoma; 59.9% in the experiment with SK-MEL-2 melanoma; 50.4% with EKVX NSCLC. The growth with SN12C renal was 33.4%; in the experiment with UO-31 renal, 51%; with TK-10 renal, 42.7%; in the experiment on ACHN renal it was 50.2%; in the experiment on CAKI-1 renal, 45.6%; in the experiment with A498 renal, 31.9%. The growth in the experiment on CCRF-CEM leukemia is 1.75% (active); in the experiment on MOLT-4 leukemia, -13.5% (active).
In the case of `CN(C)Cc1ccc(O)c(C(=O)O)c1`, the growth is 107% with HCT-15 colon; 107% in the experiment on HT29 colon; 108% with SNB-75 CNS; 109% in the experiment on SNB-19 CNS; 93.3% in the experiment with U251 CNS; 105% in the experiment on PC-3 prostate. Besides, the growth in the experiment with SK-MEL-5 melanoma is 108%; in the experiment on UACC-62 melanoma, 104%; in the experiment on LOX IMVI melanoma, 99.4%; in the experiment with SK-MEL-28 melanoma, 119%; with SK-MEL-2 melanoma, 124%; in the experiment on EKVX NSCLC it was 101%. In addition, the growth was 109% with SN12C renal; 96.4% in the experiment with UO-31 renal; 70.7% in the experiment on TK-10 renal; 101% in the experiment with ACHN renal; 92.8% in the experiment with CAKI-1 renal; 104% in the experiment on A498 renal. Moreover, the growth with CCRF-CEM leukemia is 103%; in the experiment with MOLT-4 leukemia, 101%.
